TRHR PAM = qHTS for Small Molecule Agonists and Allosteric Enhancers of Human TRH Receptor: Primary Screen for Enhancers; Thyrotropin-releasing hormone receptor (Homo sapiens), P34981; TRHR cells, fluo-8 calcium fluorescence, EC20 TRH enhancement; enhancement, % at 2 µM; 0.66% of 360,000 active; in the data active means enhancement above about 30%; further: 0% is about no effect
Target sequence (P34981 whole entry, looked up): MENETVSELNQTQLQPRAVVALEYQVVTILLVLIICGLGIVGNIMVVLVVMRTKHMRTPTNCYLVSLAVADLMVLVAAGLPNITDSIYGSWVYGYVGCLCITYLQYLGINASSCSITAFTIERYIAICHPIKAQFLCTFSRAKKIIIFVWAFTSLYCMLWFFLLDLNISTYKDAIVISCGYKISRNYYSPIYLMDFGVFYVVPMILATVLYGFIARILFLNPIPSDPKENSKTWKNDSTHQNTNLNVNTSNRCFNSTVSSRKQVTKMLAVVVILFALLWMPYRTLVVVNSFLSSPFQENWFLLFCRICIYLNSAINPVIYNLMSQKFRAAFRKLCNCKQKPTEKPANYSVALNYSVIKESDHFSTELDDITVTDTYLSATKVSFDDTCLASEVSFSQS
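TRHR-expressing cells loaded with fluo-8 calcium dye were read kinetically (ex 480/em 530) during compound addition, then stimulated with an EC20 of TRH (10 nM final). Enhancement of the Gq-mediated intracellular calcium response was scored.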
D1 potentiator = Potentiators of Human D1 Dopamine Receptor: qHTS; potentiation, % at 10 µM; AID 504651, 2011; HEK293 TREx D1 cells, calcium flux, dopamine EC20 potentiation; D(1A) dopamine receptor (Homo sapiens), P21728; 0.036% of 360,000 active; in the data active means potentiation above about 30%; further: 0% is about no effect
D1 agonist = Allosteric Agonists of the Human D1 Dopamine Receptor: qHTS; HEK293 T-REx D1 cells, calcium flux, agonist mode; activation, % at 2 µM; 1% of 360,000 active; AID 504660, 2011; further: 0% is about no effect
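Tetracycline-induced HEK293 TREx D1 cells, force-coupled to calcium signalling, were dye-loaded with a no-wash calcium kit. Compound was pin-added after a 10 s baseline. Fluorescence was read kinetically at 1 cycle/s for 180 s, with calcium rises flagged as agonism.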
TRHR ag = qHTS for Small Molecule Agonists and Allosteric Enhancers of Human TRH Receptor: Primary Screen for Agonists; Thyrotropin-releasing hormone receptor (Homo sapiens), P34981; TRHR cells, calcium flux fluo-8, FDSS agonist mode; activation, % at 2 µM; 0.18% of 360,000 active; further: 0% is about no effect
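TRHR-expressing cells, plated overnight in medium with 10% serum, were loaded with fluo-8 calcium dye at room temperature. After a 10 s baseline, library compound was pin-added and calcium release was recorded kinetically (ex 480/em 530) as agonist response.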
D1 antagonist = Antagonist of Human D 1 Dopamine Receptor: qHTS; HEK293 TREx D1 cells, calcium flux, dopamine EC80; hits give low values; AID 504652, 2011; 3.2% of 360,000 active; activity change, negative = inhibition, % at 10 µM; in the data active means activity change below about -30%; further: on the % scale 0 is the no-effect control and ±100 the full control effect
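Calcium flux readout: force-coupled, inducible Hek293 Trex D1 line, cells induced overnight at 30 C with tetracycline, dye-loaded 30–90 min at RT. Antagonism scored against EC80 dopamine challenge given 180 s after compound.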
The depositor's hits bear a star. Rows were chosen to be rich in hits. Some 4.7% of all compounds tested hit in one or more screens of this group. Unless noted, no stated cut-off is given here; in the data, active means activation above about 30%; inactive means the rest.

Results for O=c1cc(O)c(-c2ccc(Cl)cc2)c(Cl)[nH]1 ?
TRHR PAM: 0; D1 potentiator: 2; D1 agonist: 2; TRHR ag: -1; D1 antagonist: -2

Results for COc1ccc(C(=O)N2CC(=O)Nc3ccc(C)cc3C2c2ccccc2)c(OC)c1 (stereo not given) ?
TRHR PAM: 3; D1 potentiator: 1; D1 agonist: 4; TRHR ag: 0; D1 antagonist: -45*

How did N#C/C(=C\c1ccc[nH]1)C(=O)Nc1ccccc1F do in these assays?
TRHR PAM: 2; D1 potentiator: -5; D1 agonist: 0; TRHR ag: 1; D1 antagonist: -31*

Results for Cc1ccc(C(=O)NCCc2nnc3ccc(SCC(=O)N4CCCCC4)nn23)cc1 ?
TRHR PAM: 33*; D1 potentiator: -4; D1 agonist: 1; TRHR ag: 0; D1 antagonist: 4

What do the screens show for `Cc1ccc2c(c1)N(C(=O)CCC(=O)NCCN1CCOCC1)CC(C)O2` (stereo not given)?
TRHR PAM: -3; D1 potentiator: -5; D1 agonist: 0; TRHR ag: 0; D1 antagonist: -36*

Results for O=C(c1ccc(F)cc1)N1CCN(c2ccccn2)CC1 ?
TRHR PAM: 30*; D1 potentiator: -8; D1 agonist: 0; TRHR ag: 0; D1 antagonist: -10

What do the screens show for `Cc1cc(N2CCN(C)CC2)nc2ccc(NC(=O)Nc3ccc(Cl)cc3)cc12`?
TRHR PAM: 3; D1 potentiator: -5; D1 agonist: 18; TRHR ag: 1; D1 antagonist: -15

How did CC1CCCN(C(=O)Cn2c(=O)oc3cc(S(=O)(=O)N4CCCCC4)ccc32)C1 (stereo not given) do in these assays?
TRHR PAM: -3; D1 potentiator: 4; D1 agonist: 1; TRHR ag: 0; D1 antagonist: 27

How did CCOc1ccc(-c2c(C)nn3c(C)c(C(=O)Nc4cccc(Cl)c4C)cnc23)cc1OCC do in these assays?
TRHR PAM: 0; D1 potentiator: 2; D1 agonist: 0; TRHR ag: 0; D1 antagonist: -6

How did O=C(O)c1ccc(S(=O)(=O)N[C@H](Cc2ccc([N+](=O)[O-])cc2)C(=O)O)cc1 do in these assays?
TRHR PAM: 0; D1 potentiator: -3; D1 agonist: 2; TRHR ag: 1; D1 antagonist: 9

How did Cc1cccc(NC(=O)CSc2nnc(-c3cc(C)n(-c4ccccc4)c3C)o2)c1C do in these assays?
TRHR PAM: -1; D1 potentiator: -8; D1 agonist: 0; TRHR ag: 0; D1 antagonist: -22

Results for Cc1cccc(CSC(Nc2ccc(F)cc2)=C(C#N)C#N)c1 ?
TRHR PAM: -9; D1 potentiator: -8; D1 agonist: 26; TRHR ag: 4; D1 antagonist: -35*

How did CCOc1ccc2nc(NC(=O)C(CC)Sc3nc(C)cc(=O)[nH]3)sc2c1 (stereo not given) do in these assays?
TRHR PAM: 0; D1 potentiator: -4; D1 agonist: 0; TRHR ag: -1; D1 antagonist: -42*

How did Cc1ccc(/C=C/S(=O)(=O)NCCC(=O)NCc2ccc(F)cc2)cc1 do in these assays?
TRHR PAM: -1; D1 potentiator: -3; D1 agonist: 0; TRHR ag: -1; D1 antagonist: 3

What do the screens show for `Cc1ccc(OCCSc2nnc(-c3cccs3)o2)cc1Cl`?
TRHR PAM: -4; D1 potentiator: -1; D1 agonist: 29; TRHR ag: 2; D1 antagonist: -5

What do the screens show for `Cc1csc(C2=C(O)CN(CCc3ccccc3)C2=N)n1`?
TRHR PAM: 3; D1 potentiator: -10; D1 agonist: 0; TRHR ag: 0; D1 antagonist: -40*

How did CCOC(=O)c1c(NC(=O)CN2C(=O)NC(C)(c3ccc(OC(F)F)cc3)C2=O)sc(C)c1C (stereo not given) do in these assays?
TRHR PAM: 3; D1 potentiator: -1; D1 agonist: 31*; TRHR ag: 3; D1 antagonist: 21

How did CCN(c1ccccc1)S(=O)(=O)c1ccc(OCc2c(C)noc2C)cc1 do in these assays?
TRHR PAM: -1; D1 potentiator: -7; D1 agonist: 16; TRHR ag: 1; D1 antagonist: -32*

How did CCOC(=O)N1CCC(NC(=O)c2ccc(N3CCC4(CC3)OCCO4)c([N+](=O)[O-])c2)CC1 do in these assays?
TRHR PAM: 3; D1 potentiator: -7; D1 agonist: 3; TRHR ag: 0; D1 antagonist: 8

Results for Cc1ccc(-c2nc(Nc3ccc(O)cc3)c3ccccc3n2)cc1 ?
TRHR PAM: 2; D1 potentiator: -6; D1 agonist: 0; TRHR ag: 2; D1 antagonist: -23

How did Cc1cc(C)c(C(=O)COC(=O)Cn2c(C)csc2=O)cc1C do in these assays?
TRHR PAM: 3; D1 potentiator: -11; D1 agonist: 3; TRHR ag: 0; D1 antagonist: -36*

How did CCC(C)NC(=O)CSc1nc2cc3c(cc2c(=O)n1CCCC(=O)NCc1ccc2c(c1)OCO2)OCO3 (stereo not given) do in these assays?
TRHR PAM: 0; D1 potentiator: -4; D1 agonist: 1; TRHR ag: 0; D1 antagonist: -11

Results for COc1cc(NC(=O)c2ccc(NC(=O)N3CCSc4ncccc43)cc2)cc(OC)c1 ?
TRHR PAM: 2; D1 potentiator: -2; D1 agonist: -1; TRHR ag: -1; D1 antagonist: -5

Results for CN(c1ccc(OCC(=O)OCC(=O)Nc2ccccc2F)cc1)S(=O)(=O)c1cccs1 ?
TRHR PAM: 10; D1 potentiator: -6; D1 agonist: 36*; TRHR ag: 3; D1 antagonist: -40*

How did CC(NC(=O)CCCn1c(=O)c2cccn2c2cccnc21)c1ccccc1 (stereo not given) do in these assays?
TRHR PAM: 6; D1 potentiator: 4; D1 agonist: 0; TRHR ag: -1; D1 antagonist: -5

Results for CC(C)CCNC(=O)CN1C(=O)c2cccnc2Oc2ccccc21 ?
TRHR PAM: -4; D1 potentiator: -2; D1 agonist: -2; TRHR ag: 1; D1 antagonist: -10

What do the screens show for `O=C(CCCn1c(=O)c2ccccc2n(Cc2cccc(Cl)c2)c1=O)NCCc1ccc(Cl)cc1`?
TRHR PAM: -12; D1 potentiator: -1; D1 agonist: 9; TRHR ag: 2; D1 antagonist: 7

How did CCCCc1nn2c(=O)cc(COC(=O)CNC(=O)COc3ccc(C)cc3)nc2s1 do in these assays?
TRHR PAM: -2; D1 potentiator: -7; D1 agonist: -1; TRHR ag: 0; D1 antagonist: -18
